Values without a mark were called inactive. Inconclusive results are not listed. Calls of active or inactive are those of the source. Unless noted, calls follow the shape of the dose curve; as a rule, active = well fitted curve in either direction with a large enough effect (not every such curve was filed as active); inconclusive = small, poorly fitted or top-dose-only effect, or another doubt; inactive = flat fitted curve, though single readings scatter.
Legend:
[1] = target: Lysosomal acid glucosylceramidase (Homo sapiens) (UniProt P04062); assay: Glucocerebrosidase-p2 (AID 348; in the data active = potency below about 10 µM; also: potency is read from the fitted curve at half-maximal effect); settings: purified GBA, blue fluorogenic substrate, 40 min
How it was run: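 Compounds titrated from 0.6 nM upwards against 0.2 nM enzyme in pH 5.9 citric acid/KH2PO4, taurocholate, tween-20; blue fluorogenic substrate 80 uM, 40 min room temperature, stopped and read Ex 365/Em 440 for AC50.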

[2] = AP1 Signaling Pathway (AID 357); settings: ME-180 AP-1-bla reporter, EGF-induced, beta-lactamase ratio, 5 h; at 7.69 µM (top of the series) unless noted; also: % is scaled to controls: 0 for no effect and ±100 for the full control effect
How it was run: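 Read-out was the 460nm/530nm emission ratio (excitation 405nm) after CCF4 loading for 2.5 hours at room temperature. Cells carried an AP-1-driven beta-lactamase reporter, were stimulated with EC50 EGF plus compound for 5 hours, and AC50 values came from titrations.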

[3] = target: Cytochrome P450 1A2 (Homo sapiens) (UniProt P05177); assay: p450-cyp1a2 (AID 410; calls by dose curve; also: potency is read from the fitted curve at half-maximal effect;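 as to activity change, negative = inhibition: -100% = full effect of reference inhibitor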); settings: recombinant CYP1A2, luciferin-ME demethylation, luminescence; series mostly up to 11.4 µM
How it was run: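 Inhibition was calculated relative to 57 uM furafylline (full inhibition). The reaction used human CYP1A2 at 20nM with Luciferin-ME at its Km, 100uM, driven by an NADPH-regenerating system for 60 min at room temperature.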

[4] = NFAT Signaling Pathway (AID 444); settings: Jurkat NFAT-bla M1, carbachol, beta-lactamase ratio, 5 h; at 7.69 µM (top of the series) unless noted;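 also: carbachol stimulus at about its EC50 of 1 µM final; % is scaled to controls: 0 for no effect and ±100 for the full control effect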
How it was run: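 Jurkat cells with NFAT-driven β-lactamase reporter and co-expressed M1 receptor, stimulated with carbachol (final 1 uM, ~EC50), compound titration, 5 h at 37 °C. CCF4 loaded 1 h at RT; 460/530 nm ratio gave %activity and AC50.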

[5] = Stat Signaling Pathway (AID 446); settings: ME-180 SIE beta-lactamase reporter, IL-6 stimulated, 5 h; at 7.69 µM (top of the series) unless noted;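 also: ME-180 cervical cancer cells given 40 pM IL-6 alongside compound; SIE-controlled beta-lactamase reporter measured as 460/530 nm FRET emission ratio; % is scaled to controls: 0 for no effect and ±100 for the full control effect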
How it was run: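 Reporter line: ME-180 cervical carcinoma, SIE-beta-lactamase. Treatment: compound with 40 pM IL-6, 5 hrs, 37 C, in low-serum OPTI-MEM with 10 mM HEPES pH 7.3. Detection: 460/530 nm fluorescence.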

[6] = target: Glucocorticoid receptor (Homo sapiens) (UniProt P04150); assay: GR-GFP Redistribution (AID 450;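 active = compounds whose dose series gives a full or clear partial fitted curve of increased nuclear translocation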; also: potency is read from the fitted curve at half-maximal effect); settings: U2OS GR-GFP nuclear translocation, laser cytometry, 2 h
[7] = target: Glucocorticoid receptor (Homo sapiens) (UniProt P04150); assay: GR-EFC Redistribution (AID 451; calls by dose curve; also: potency is read from the fitted curve at half-maximal effect); settings: CHO-K1 GR-EFC translocation, beta-gal luminescence, 2 h
How it was run: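 CHO-K1 cells expressing nuclear EA and GR-ED fragments of b-gal; compounds titrated up to 46 uM final, 2 h at 37 C. GR nuclear translocation read as complemented b-gal luminescence after 1 h RT detection.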

[8] = target: Mitogen-activated protein kinase 10 (Mus musculus) (UniProt Q61831); assay: JNK3 AlphaScreen Assay (AID 530); settings: JNK3 lysate, c-Jun phosphorylation; series mostly up to 11.4 µM;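 also: kinase came from lysate of stimulated human HepG2 cells; signal reports phosphorylation of biotinylated GST-cJun 1-79 at Ser73 with 10 µM ATP; % is scaled to controls: 0 for no effect and ±100 for the full control effect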
How it was run: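 qHTS format: compounds tested as titrations against IL-1beta/TNF-alpha-activated HepG2 lysate JNK3 with biotin-GST-cJun substrate and 10 uM ATP at room temperature. Loss of anti-phospho-cJun AlphaScreen signal indicates inhibition.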

[9] = target: Cytochrome P450 2D6 (Homo sapiens) (UniProt P10635); assay: qHTS Assay for Inhibitors and Substrates of Cytochrome P450 2D6 (AID 891; active = well fitted curve in the direction sought with a large enough effect; an effect the other way counts as inactive or inconclusive; also: nearly all actives have a fitted effect of over 60% in size; also: potency is read from the fitted curve at half-maximal effect); settings: recombinant CYP2D6, luciferin-ME EGE luminescence; series mostly up to 11.4 µM
How it was run: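 Human CYP2D6 (5 nM) with 30 uM Luciferin-ME EGE (at Km) in 100 mM KPO4, compound preincubated 10 min, then NADPH regeneration system for 60 min at room temperature. Luciferin read by luminescence; normalized to 1.43 uM quinidine.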

[10] = target: Cytochrome P450 3A4 (Homo sapiens) (UniProt P08684); assay: qHTS Assay for Inhibitors and Substrates of Cytochrome P450 3A4 (AID 884; active = well fitted curve in the direction sought with a large enough effect; an effect the other way counts as inactive or inconclusive; also: potency is read from the fitted curve at half-maximal effect; nearly all actives have a fitted effect of over 50% in size); settings: recombinant CYP3A4, Luciferin-PPXE luminescence; series mostly up to 57.1 µM
How it was run: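 20 nM human CYP3A4 with 25 uM Luciferin-PPXE (at KM) in 200 mM KPO4, preincubated 10 min with compound; NADPH regeneration started a 60 min RT reaction. Luciferin detected by luminescence, normalized to 57 uM ketoconazole as full inhibition.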

[11] = target: Cytochrome P450 3A4 (Homo sapiens) (UniProt P08684); assay: qHTS Assay for Activators of Cytochrome P450 3A4 (AID 885; active = well fitted curve in the direction sought with a large enough effect; an effect the other way counts as inactive or inconclusive; also: nearly all actives have a fitted effect of over 65% in size); settings: recombinant CYP3A4, Luciferin-PPXE luminescence, 60 min; series mostly up to 11.4 µM
How it was run: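 Signal was normalized against complete inhibition by 57 uM ketoconazole. The reaction used 20nM CYP3A4 with 25uM Luciferin-PPXE, 10-min compound preincubation and a 60-min NADPH-supported step at RT.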

[12] = target: 3',5'-cyclic-AMP phosphodiesterase 4B (Homo sapiens) (UniProt Q07343); assay: qHTS Assay for Inhibitors of PDE-IV (AID 607; active = well fitted activation curve with a large enough effect in the main read-out, with a control signal flat, not every such curve was filed as active; also: % of control where 0% means no effect); settings: HEK293 ACTOne CNG channel cells, membrane potential fluorescence; series mostly up to 22.9 µM
How it was run: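 Cell-based read-out of cAMP via a modified cyclic nucleotide-gated channel and membrane potential dye (535/590 nm) in HEK293 cells expressing PDE4 endogenously. Compounds tested up to 22.9 uM final; 100 uM RO 20-1724 reference.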

[13] = qHTS Assay for Identification of Small Molecule Agonists for Hypoxia Response Element Signaling Pathway (AID 914; active = well fitted activation curve with a large enough effect in the signal ratio, with a control signal flat, not every such curve was filed as active; the % refers to the signal ratio; also: % of control where 0% means no effect); settings: ME-180 HRE-bla reporter, beta-lactamase ratio, CoCl2, 17 h; activation: hits give high values
How it was run: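 ME-180 cells carrying an HRE-driven beta-lactamase reporter were treated with compounds in a titration series plus an EC50 level of CoCl2 for 17 h at 37 degrees Celsius; CCF4 readout as the 460nm/530nm ratio gave AC50 values.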

[14] = target: Cytochrome P450 2C19 (Homo sapiens) (UniProt P33261); assay: qHTS Assay for Inhibitors and Substrates of Cytochrome P450 2C19 (AID 899; active = well fitted curve in the direction sought with a large enough effect; an effect the other way counts as inactive or inconclusive; also: nearly all actives have a fitted effect of over 60% in size; also: potency is read from the fitted curve at half-maximal effect); settings: recombinant CYP2C19, luciferin-H EGE luminescence; series mostly up to 11.4 µM
How it was run: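 Signal comes from luciferase acting on luciferin released by CYP2C19-mediated hydroxylation of Luciferin-H EGE, 10uM (KM). Assay mix: 5nM enzyme, 50mM KPO4; 60 min at 37C with NADPH regeneration. Data normalized against 57uM ketoconazole.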

[15] = target: Cytochrome P450 2C9 (Homo sapiens) (UniProt P11712); assay: qHTS Assay for Inhibitors and Substrates of Cytochrome P450 2C9 (AID 883; active = well fitted curve in the direction sought with a large enough effect; an effect the other way counts as inactive or inconclusive; also: potency is read from the fitted curve at half-maximal effect; nearly all actives have a fitted effect of over 60% in size); settings: recombinant CYP2C9, luciferin-H luminescence, 60 min; series mostly up to 11.4 µM
How it was run: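 Signal: luciferase luminescence reporting luciferin produced by CYP2C9. Conditions: 10nM enzyme, Luciferin-H 100uM at KM, 25mM KPO4, 37C, 60 min NADPH-driven reaction. Reference: 57uM sulphaphenazole as 100% inhibition.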

Sequence of Cytochrome P450 3A4 (Homo sapiens) (P08684 whole entry, looked up): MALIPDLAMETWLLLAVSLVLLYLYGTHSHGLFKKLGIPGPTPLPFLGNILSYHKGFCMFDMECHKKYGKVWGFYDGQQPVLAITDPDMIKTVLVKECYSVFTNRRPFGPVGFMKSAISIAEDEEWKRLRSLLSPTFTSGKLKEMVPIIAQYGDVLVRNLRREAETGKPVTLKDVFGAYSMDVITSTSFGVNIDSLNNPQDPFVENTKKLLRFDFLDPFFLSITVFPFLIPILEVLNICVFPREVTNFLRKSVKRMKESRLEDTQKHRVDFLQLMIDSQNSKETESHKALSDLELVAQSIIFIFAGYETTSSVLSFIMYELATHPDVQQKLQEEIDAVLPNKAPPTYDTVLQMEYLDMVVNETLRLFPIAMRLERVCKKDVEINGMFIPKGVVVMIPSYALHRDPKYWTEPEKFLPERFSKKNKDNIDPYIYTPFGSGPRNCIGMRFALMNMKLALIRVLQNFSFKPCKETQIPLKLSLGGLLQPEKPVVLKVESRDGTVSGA
Sequence of Cytochrome P450 2C19 (Homo sapiens) (P33261 whole entry, looked up): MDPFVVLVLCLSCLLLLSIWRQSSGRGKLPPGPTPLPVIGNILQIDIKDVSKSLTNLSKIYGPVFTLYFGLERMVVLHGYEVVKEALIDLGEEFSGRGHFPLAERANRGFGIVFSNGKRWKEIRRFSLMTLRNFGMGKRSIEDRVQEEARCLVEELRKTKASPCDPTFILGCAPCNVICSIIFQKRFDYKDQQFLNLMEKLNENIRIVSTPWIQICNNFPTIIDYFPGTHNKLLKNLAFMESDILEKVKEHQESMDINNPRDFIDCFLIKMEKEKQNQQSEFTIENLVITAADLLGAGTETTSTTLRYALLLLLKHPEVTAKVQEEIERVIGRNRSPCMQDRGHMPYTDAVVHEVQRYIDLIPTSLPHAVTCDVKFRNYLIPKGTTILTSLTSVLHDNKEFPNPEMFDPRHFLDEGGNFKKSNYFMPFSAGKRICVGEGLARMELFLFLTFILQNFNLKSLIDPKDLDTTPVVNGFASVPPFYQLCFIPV
Sequence of 3',5'-cyclic-AMP phosphodiesterase 4B (Homo sapiens) (Q07343 whole entry, looked up): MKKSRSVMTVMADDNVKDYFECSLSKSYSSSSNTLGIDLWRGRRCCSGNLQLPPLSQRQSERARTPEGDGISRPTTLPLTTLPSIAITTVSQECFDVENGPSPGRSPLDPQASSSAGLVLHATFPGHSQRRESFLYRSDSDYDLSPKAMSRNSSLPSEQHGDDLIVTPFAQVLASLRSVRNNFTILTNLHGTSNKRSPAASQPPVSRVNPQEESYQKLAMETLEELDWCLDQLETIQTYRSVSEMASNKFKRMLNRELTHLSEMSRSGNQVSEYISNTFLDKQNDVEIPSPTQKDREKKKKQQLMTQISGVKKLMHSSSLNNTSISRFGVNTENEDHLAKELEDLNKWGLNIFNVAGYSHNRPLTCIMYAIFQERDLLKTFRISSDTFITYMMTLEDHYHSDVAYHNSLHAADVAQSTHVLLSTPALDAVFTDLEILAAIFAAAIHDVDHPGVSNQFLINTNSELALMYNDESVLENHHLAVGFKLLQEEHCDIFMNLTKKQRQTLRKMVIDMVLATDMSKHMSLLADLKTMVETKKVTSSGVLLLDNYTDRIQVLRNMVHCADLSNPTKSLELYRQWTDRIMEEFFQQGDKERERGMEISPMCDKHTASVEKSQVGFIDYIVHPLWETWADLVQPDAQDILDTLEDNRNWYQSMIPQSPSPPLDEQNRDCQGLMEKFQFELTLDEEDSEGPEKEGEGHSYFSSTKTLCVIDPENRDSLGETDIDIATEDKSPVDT
Sequence of Lysosomal acid glucosylceramidase (Homo sapiens) (P04062 whole entry, looked up): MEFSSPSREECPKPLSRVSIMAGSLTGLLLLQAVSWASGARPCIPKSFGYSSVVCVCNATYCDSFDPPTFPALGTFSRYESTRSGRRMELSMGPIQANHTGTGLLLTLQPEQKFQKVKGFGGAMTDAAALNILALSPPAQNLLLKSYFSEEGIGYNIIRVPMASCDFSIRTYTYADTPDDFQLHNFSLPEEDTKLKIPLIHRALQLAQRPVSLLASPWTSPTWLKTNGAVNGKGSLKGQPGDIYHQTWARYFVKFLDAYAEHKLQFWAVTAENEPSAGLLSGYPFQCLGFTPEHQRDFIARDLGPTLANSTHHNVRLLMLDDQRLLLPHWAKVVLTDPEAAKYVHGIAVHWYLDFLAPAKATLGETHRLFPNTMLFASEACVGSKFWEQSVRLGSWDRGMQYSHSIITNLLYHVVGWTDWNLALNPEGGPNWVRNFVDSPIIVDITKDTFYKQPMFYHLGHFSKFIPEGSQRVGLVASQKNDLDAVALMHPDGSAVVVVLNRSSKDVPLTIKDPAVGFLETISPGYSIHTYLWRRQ
Sequence of Glucocorticoid receptor (Homo sapiens) (P04150 whole entry, looked up, the tested form may be a part): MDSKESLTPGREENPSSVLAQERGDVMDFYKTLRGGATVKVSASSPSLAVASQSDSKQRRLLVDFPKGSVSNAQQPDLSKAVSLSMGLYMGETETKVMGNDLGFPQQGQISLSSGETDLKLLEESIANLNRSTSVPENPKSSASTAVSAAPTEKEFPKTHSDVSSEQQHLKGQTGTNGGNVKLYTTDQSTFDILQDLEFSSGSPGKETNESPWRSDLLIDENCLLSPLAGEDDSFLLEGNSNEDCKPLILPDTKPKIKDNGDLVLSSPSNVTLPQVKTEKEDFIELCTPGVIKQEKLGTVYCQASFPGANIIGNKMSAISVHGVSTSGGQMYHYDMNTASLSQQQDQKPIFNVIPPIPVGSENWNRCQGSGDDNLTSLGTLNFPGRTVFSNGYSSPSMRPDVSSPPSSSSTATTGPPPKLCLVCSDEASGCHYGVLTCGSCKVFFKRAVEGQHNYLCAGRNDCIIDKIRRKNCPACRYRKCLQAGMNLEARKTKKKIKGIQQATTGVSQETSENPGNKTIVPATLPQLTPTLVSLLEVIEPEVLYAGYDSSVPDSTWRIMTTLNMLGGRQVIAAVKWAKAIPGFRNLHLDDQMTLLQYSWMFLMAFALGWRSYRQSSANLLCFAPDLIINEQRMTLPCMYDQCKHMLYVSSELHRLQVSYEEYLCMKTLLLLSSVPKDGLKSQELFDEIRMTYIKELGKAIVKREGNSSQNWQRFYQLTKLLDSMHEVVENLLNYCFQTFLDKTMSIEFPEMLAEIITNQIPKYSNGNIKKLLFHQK
Sequence of Cytochrome P450 1A2 (Homo sapiens) (P05177 whole entry, looked up): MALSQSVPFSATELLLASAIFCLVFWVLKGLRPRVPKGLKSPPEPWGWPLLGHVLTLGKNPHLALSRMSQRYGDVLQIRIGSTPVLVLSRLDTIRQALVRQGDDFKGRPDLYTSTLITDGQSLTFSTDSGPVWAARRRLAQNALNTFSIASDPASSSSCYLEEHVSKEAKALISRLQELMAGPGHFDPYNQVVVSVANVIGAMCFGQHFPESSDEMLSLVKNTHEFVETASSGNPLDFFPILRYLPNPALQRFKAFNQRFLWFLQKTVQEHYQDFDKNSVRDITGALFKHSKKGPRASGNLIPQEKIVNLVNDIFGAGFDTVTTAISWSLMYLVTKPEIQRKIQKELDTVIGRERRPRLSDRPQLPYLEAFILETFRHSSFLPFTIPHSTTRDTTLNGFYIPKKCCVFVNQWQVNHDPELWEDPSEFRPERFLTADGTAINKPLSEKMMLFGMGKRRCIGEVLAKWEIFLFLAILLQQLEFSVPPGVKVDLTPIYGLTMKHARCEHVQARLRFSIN
Sequence of Cytochrome P450 2C9 (Homo sapiens) (P11712 whole entry, looked up): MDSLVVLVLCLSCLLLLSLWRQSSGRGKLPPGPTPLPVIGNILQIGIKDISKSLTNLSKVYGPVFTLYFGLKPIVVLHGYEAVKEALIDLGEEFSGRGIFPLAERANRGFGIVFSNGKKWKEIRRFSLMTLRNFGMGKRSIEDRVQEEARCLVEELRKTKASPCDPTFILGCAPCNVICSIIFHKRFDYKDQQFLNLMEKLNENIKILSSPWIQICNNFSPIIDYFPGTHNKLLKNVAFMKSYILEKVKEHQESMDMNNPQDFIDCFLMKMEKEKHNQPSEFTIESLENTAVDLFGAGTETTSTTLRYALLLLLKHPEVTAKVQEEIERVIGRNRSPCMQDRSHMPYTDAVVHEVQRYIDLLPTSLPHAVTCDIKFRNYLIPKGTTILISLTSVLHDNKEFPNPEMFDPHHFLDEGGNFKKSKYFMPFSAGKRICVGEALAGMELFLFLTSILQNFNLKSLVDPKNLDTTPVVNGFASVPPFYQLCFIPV
Sequence of Cytochrome P450 2D6 (Homo sapiens) (P10635 whole entry, looked up): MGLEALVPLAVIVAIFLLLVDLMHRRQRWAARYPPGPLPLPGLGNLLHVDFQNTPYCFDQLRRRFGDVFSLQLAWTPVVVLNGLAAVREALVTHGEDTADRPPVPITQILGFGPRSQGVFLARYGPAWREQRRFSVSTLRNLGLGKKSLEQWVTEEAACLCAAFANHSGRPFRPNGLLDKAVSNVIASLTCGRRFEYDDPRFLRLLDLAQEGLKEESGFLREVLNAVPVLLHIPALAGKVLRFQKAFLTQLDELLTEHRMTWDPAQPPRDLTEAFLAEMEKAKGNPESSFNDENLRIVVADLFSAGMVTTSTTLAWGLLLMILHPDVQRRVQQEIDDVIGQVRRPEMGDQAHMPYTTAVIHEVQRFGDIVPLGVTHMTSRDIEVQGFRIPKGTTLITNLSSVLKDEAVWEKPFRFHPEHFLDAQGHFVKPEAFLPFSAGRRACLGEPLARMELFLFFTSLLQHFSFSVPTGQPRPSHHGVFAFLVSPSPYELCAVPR

Row | Structure (SMILES) | Potency [1] | activity change, negative = inhibition [2] | Potency [3] | activity change, negative = inhibition [4] | activity, negative = inhibition [5] | Potency [6] | Potency [7] | Potency [8] | Potency [9] | Potency [10] | Potency [11] | Potency [12] | activation [13] | activity change, negative = inhibition [3] | Potency [14] | Potency [15]
1 | OCCN(CO)CO | > 11.4 µM | 6.19% | inactive | 13.5% | 7.15% | > 46 µM | > 9.22 µM | inactive | inactive | – | – | – | – | – | – | –
2 | O=C(O)/C=C\C(=O)Nc1ccc2c(c1)C(=O)c1cc(F)ccc1-2 | > 11.4 µM | -12.9% | 0.794 µM (active) | 9.23% | 0.748% | > 46 µM | > 9.22 µM | inactive | – | 3.16 µM (active) | inactive | – | – | – | – | –
3 | O=[N+]([O-])c1ccc2c(c1)S(=O)c1ccccc1-2 (stereo unspecified) | > 11.4 µM | 11.5% | 0.2 µM (active) | 10.5% | -13.7% | > 46 µM | > 9.22 µM | inactive | – | – | – | inactive | -10.8% | – | – | –
4 | COc1ccc(-n2c(=O)c(C)nc3cnc(Oc4cccc(Cl)c4)nc32)cc1 | > 11.4 µM | -20.7% | 7.94 µM (active) | -1.69% | -10.9% | > 9.22 µM | > 46 µM | inactive | – | – | inactive | – | – | – | – | –
5 | N=C(N)SCC(=O)O | > 11.4 µM | -10.2% | – | 6.44% | -4.57% | > 46 µM | > 9.22 µM | inactive | – | – | – | – | – | -10.2% [at 2.29 µM] | inactive | –
6 | O=C(O)c1[nH]c2c([N+](=O)[O-])cc([N+](=O)[O-])cc2c1C(=O)O | > 11.4 µM | 0.189% | 0.126 µM (active) | 2.5% | -6.73% | > 46 µM | > 9.22 µM | inactive | – | – | – | – | – | – | – | 3.16 µM (active)
7 | CC(=O)OC(C)(C)N=Nc1ccc(Br)cc1 | > 11.4 µM | -5.95% | 3.16 µM (active) | 14.8% | 2.84% | > 46 µM | > 9.22 µM | inactive | – | – | – | – | – | – | 1.26 µM (active) | –
8 | O=C1C(=O)c2ccccc2C(O)=C1C(CCc1ccccc1)C1=C(O)c2ccccc2C(=O)C1=O | > 11.4 µM | -6.25% | – | 6.66% | -1.13% | > 46 µM | > 9.22 µM | – | – | – | – | inactive | – | -21.3% [at 2.29 µM] | – | 3.16 µM (active)
9 | Cn1c(=O)c2[nH]c(CSCc3ccccc3)nc2n(C)c1=O | > 11.4 µM | 12.7% | – | 8.43% | 4.21% | > 46 µM | > 9.22 µM | – | – | – | – | inactive | – | -15.4% [at 2.29 µM] | – | –
10 | CN(CCO)Cc1ncccc1O | > 11.4 µM | -2.61% | – | 14.9% | 12.9% | > 46 µM | > 9.22 µM | – | – | – | – | inactive | – | -10% [at 2.29 µM] | – | –
11 | Cc1ccc(S(=O)(=O)N[C@H](C(=O)O)C(C)C)cc1 | > 11.4 µM | 9.07% | inactive | -0.0198% | -0.976% | > 46 µM | > 9.22 µM | – | – | – | – | inactive | – | – | – | –
12 | O=C1C=C(Nc2nc(C(=O)O)cc(=O)[nH]2)c2ccccc2C1=O | > 11.4 µM | -3.21% | – | 7.2% | 1.38% | > 46 µM | – | inactive | – | – | – | inactive | – | -15.8% [at 2.29 µM] | – | –
13 | C/C(=N/O)c1ccc2cc(Br)c3ccccc3c2c1 | > 11.4 µM | 15% | – | 1.9% | -6.91% | > 46 µM | – | inactive | 0.0251 µM (active) | – | – | inactive | – | -13.6% [at 2.29 µM] | – | –
14 | O=P(O)(O)O[C@@H]1O[C@H](CO)[C@@H](O)[C@H](O)[C@@H]1O | > 11.4 µM | 4.24% | inactive | 2.61% | 6.12% | > 46 µM | – | inactive | – | – | – | inactive | – | – | – | –
15 | CN(C)c1ccc(N=Nc2cccc3ccoc23)cc1 | > 11.4 µM | 1.15% | 0.251 µM (active) | -18.9% | 4.35% | > 46 µM | > 9.22 µM | – | – | – | inactive | inactive | – | – | – | –
16 | O=C1c2ccccc2C(=O)c2c1ccc(C(=O)O)c2-c1ccc2ccccc2c1 | > 11.4 µM | 1.13% | 1.26 µM (active) | 16.7% | -16.8% | > 46 µM | > 9.22 µM | – | – | – | – | inactive | – | – | 2.51 µM (active) | –
